Measurements from the supplement of paper PMC4894684.
Where a name gives a salt, the structure may show the parent alone. ± gives the standard deviation of the averaged measurements.

test system: Toxoplasma gondii RH (in HFF); experiment: parasite growth relative to the screen mean (all compounds = 100%); higher = less inhibition of parasite growth; conditions: 5 µM; 72 h; oxygen 21 %
Outline: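 Each value is parasite growth expressed against the screen mean, averaged over two screens, where the mean of all compounds = 100%. The screen used 5 µM final compound on confluent human foreskin fibroblasts infected with RH β-Gal–GFP Toxoplasma (MOI 1:5) within 2 h and grown 72 h at 21% O2. Parasite number was measured by a CPRG β-Gal assay against in-plate standard curves.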

| SMILES | parasite growth [%] |
| --- | --- |
| Nc1nc(Cl)nc2c1ncn2[C@@H]1O[C@H](CO)[C@@H](O)[C@@H]1F [Clofarabine] | 67.9 ± 2.8 |
| CNC(=O)[C@H]1O[C@@H](n2cnc3c(NCc4cccc(I)c4)nc(Cl)nc32)[C@H](O)[C@@H]1O | 120 ± 28 |
| CCCCCCN(CCCCCC)C(=O)Cc1c(-c2ccc(F)cc2)[nH]c2ccccc12 | 151 ± 28 |
| c1cc2c(cc1C1CCCCC1)c1c3n2CCNC3CCC1 (centres undefined) [Tetrindole mesylate] | 13.2 ± 2.2 |
| Cc1cc(C(C)(C)C)c(O)c(C)c1CC1=NCCN1 [Oxymetazoline hydrochloride] | 196 ± 16 |
| C=CCN1CCc2cc(O)c(O)cc2C(c2ccccc2)C1 (centres undefined) | 135 ± 1.6 |
| CC(=O)NCC(=O)N[C@H](CCC(=O)O)C(=O)O [N-Acetylglycyl-D-glutamic acid] | 132 ± 22 |
| COc1cc(OC)c(NC(=O)Nc2cc(C)on2)cc1Cl | 135 ± 17 |
| O=C1CCc2cc(OCCCCc3nnnn3C3CCCCC3)ccc2N1 [Cilostazol] | 74.6 ± 3.3 |
| C=C1C(=O)O[C@@H]2/C=C(\C)CC/C=C(\C)CC[C@@H]12 [Costunolide] | 30.7 ± 25 |
| CC(=O)N(O)[C@@H]1c2cc(C#N)ccc2OC(C)(C)[C@H]1O | 92.8 ± 30 |
| COc1ccc2c(c1)c(CC(=O)N1CCOCC1)c(C)n2C(=O)c1ccc(Cl)cc1 | 133 ± 23 |
| COc1cccc(CCc2ccccc2OCC[C@@H]2C[C@@H](O)CN2C)c1 | 53.4 ± 25 |
| Cc1ccc2c(c1)c1c3n2CCNC3CCC1 (centres undefined) [Pirlindole mesylate] | 152 ± 16 |
| Oc1ccc(-c2nc(-c3ccc(F)cc3)c(-c3ccncc3)[nH]2)cc1 | < 0 |
| CC(C)[C@H](NS(=O)(=O)c1ccc(-c2ccc(Br)cc2)cc1)C(=O)O | 130 ± 34 |
| O=c1ncccn1[C@@H]1O[C@H](CO)[C@@H](O)[C@H]1O [Zebularine] | 119 ± 12 |
| O=C(O)c1cc(=O)c2c(Cl)cc(Cl)cc2[nH]1 [5,7-Dichlorokynurenic acid] | 136 ± 26 |
| Cc1cc(C(=O)O)sc1C(N)C(=O)O (centres undefined) | 126 ± 5.2 |
| CCCCn1c(=O)c2[nH]c(C34CC5CC(CC3C5)C4)nc2n(CCCO)c1=O | 101 ± 16 |

| SMILES | parasite growth [%] |
| --- | --- |
| CC(C(=O)O)c1ccc(-c2ccccc2)c(F)c1 (centres undefined) [Flurbiprofen] | 139 ± 26 |
| CCCn1c(=O)c(C)cn2nc(N)nc12 | 145 ± 2.1 |
| O=[N+]([O-])c1cccc2c[nH]nc12 | 97.2 ± 10 |
| Cc1ccc2c(c1)C(=O)C1(O)CCN(c3ccccc3)C1=N2 (racemic) [(±)-Blebbistatin] | 161 ± 15 |
| COc1ccc2[nH]c(I)c(CCNC(C)=O)c2c1 [2-Iodomelatonin] | 106 ± 4.9 |
| C[C@H]1O[C@H](O[C@H]2[C@H](O)[C@@H](O)[C@@H](O[C@H]3[C@H](O)[C@@H](O)C(O)O[C@@H]3CO)O[C@@H]2CO)[C@H](O)[C@@H](O)[C@@H]1N[C@H]1C=C(CO)[C@@H](O)[C@H](O)[C@H]1O (some centres undefined) [Acarbose] | 114 ± 36 |
| O=C(O)CCCc1ccccc1 [sodium 4-Phenylbutyrate] | 64.6 ± 3.4 |
| O=C(/C=C/c1ccc(O)c(O)c1)OCCc1ccccc1 [Caffeic acid phenethyl ester] | 105 ± 73 |
| O=C1NC(=O)c2cc(Nc3ccccc3)c(Nc3ccccc3)cc21 | 176 ± 43 |
| CC(CCCCC(=O)Nc1ccc(C(F)(F)F)cc1)NCCc1cnc[nH]1 (centres undefined) [HTMT dimaleate] | 95.1 ± 7.2 |
| COc1cc(Br)c(S(=O)(=O)Nc2ccc(Cl)c(O[C@@H]3CCN(C)C3)c2)cc1OC | 57.1 ± 16 |
| Cc1scc2c1N(C(=O)CN1CCN(C)CC1)c1ccccc1NC2=O [Telenzepine dihydrochloride] | 133 ± 26 |
| COc1cc2ncn(-c3cc(OCc4ccccc4C(F)(F)F)c(C(N)=O)s3)c2cc1OC | 93.1 ± 20 |
| O=C(O)c1cccnc1C(=O)O [Quinolinic acid] | 125 ± 12 |
| O=C1OC(OC(=O)c2cccnc2Nc2cccc(C(F)(F)F)c2)c2ccccc21 (centres undefined) [Talniflumate] | 113 ± 28 |
| COc1ccccc1N1CCN(CC(O)COc2cccc3ccccc23)CC1 (centres undefined) [Naftopidil hydrochloride] | 118.7 ± 0.3 |
| COc1ccc(CC(C)NCC(O)c2ccc(O)c(NC=O)c2)cc1 (centres undefined) [Formoterol hemifumarate] | 126 ± 5.6 |
| CCCCCCCC/C=C\CCCCCCCC(=O)NCc1ccc(O)c(OC)c1 [Olvanil] | 155 ± 38 |
| CC(=O)N[C@@H](CC(=O)N[C@@H](CCC(=O)O)C(=O)O)C(=O)O [Spaglumic acid] | 131 ± 6.6 |
